In PubChem BioAssay (NCATS):
Several values for one entry are separate records, joined by “and”; a condition that tells them apart may be missing. Equal values may be shown once. Records with an inconclusive call do not appear. The source holds several records for some structures; these can differ, active in one and inactive in another. Activity calls are given as the source filed them. Calls follow the shape of the dose curve; as a rule, active = well fitted curve in the direction sought with a large enough effect; inconclusive = small, poorly fitted or top-dose-only effect, or another doubt; inactive = no such curve, though single readings can be large; an effect the other way counts as inactive or inconclusive.

Assays:
[1] = molecular target: Cytochrome P450 2C9 (Homo sapiens) (UniProt P11712); experiment: qHTS Assay for Inhibitors and Substrates of Cytochrome P450 2C9 (AID 883); also: nearly all actives have a fitted effect of over 60% in size; also: potency is read from the fitted curve at half-maximal effect; as to activity change, negative = inhibition: % is scaled to controls: 0 for no effect and ±100 for the full control effect
Chain of Cytochrome P450 2C9 (Homo sapiens) (P11712 whole entry, looked up): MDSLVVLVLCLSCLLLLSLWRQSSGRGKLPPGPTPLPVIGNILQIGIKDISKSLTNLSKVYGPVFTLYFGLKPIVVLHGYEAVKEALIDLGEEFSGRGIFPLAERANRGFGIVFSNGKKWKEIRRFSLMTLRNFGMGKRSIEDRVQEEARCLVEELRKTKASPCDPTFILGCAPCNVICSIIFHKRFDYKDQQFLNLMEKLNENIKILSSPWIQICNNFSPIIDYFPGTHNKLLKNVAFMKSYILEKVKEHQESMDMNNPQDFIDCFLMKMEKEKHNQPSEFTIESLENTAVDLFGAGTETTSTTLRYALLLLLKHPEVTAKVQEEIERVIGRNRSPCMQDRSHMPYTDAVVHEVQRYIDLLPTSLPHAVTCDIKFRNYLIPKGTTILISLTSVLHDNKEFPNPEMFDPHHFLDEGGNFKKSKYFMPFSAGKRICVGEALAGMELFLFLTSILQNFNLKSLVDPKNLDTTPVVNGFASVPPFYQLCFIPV
Method in brief: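 Turnover of Luciferin-H (100uM, KM) by 10nM human CYP2C9 was measured over 60 min at 37C with NADPH regeneration; inhibitors and some substrates reduce luminescence. Data normalized to sulphaphenazole 57uM.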

[2] = molecular target: Cytochrome P450 3A4 (Homo sapiens) (UniProt P08684); experiment: qHTS Assay for Inhibitors and Substrates of Cytochrome P450 3A4 (AID 884); also: nearly all actives have a fitted effect of over 50% in size; also: potency is read from the fitted curve at half-maximal effect; as to activity change, negative = inhibition: series mostly up to about 57 µM; % is scaled to controls: 0 for no effect and ±100 for the full control effect
Chain of Cytochrome P450 3A4 (Homo sapiens) (P08684 whole entry, looked up): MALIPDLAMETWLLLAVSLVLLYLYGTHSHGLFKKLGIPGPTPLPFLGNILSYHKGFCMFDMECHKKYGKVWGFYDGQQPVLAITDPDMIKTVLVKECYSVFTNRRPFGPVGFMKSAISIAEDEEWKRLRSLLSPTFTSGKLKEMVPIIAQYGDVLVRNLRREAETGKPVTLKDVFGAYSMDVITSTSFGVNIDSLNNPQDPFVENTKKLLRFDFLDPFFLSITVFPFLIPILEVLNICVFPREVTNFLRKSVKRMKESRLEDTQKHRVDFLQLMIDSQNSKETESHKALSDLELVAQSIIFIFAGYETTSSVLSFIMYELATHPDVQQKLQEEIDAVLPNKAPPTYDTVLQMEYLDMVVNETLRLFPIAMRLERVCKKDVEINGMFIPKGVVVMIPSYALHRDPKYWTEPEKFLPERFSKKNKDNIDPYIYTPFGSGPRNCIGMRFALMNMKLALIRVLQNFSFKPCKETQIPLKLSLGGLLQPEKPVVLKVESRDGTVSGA
Method in brief: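 20 nM human CYP3A4 with 25 uM Luciferin-PPXE (at KM) in 200 mM KPO4, preincubated 10 min with compound; NADPH regeneration started a 60 min RT reaction. Luciferin detected by luminescence, normalized to 57 uM ketoconazole as full inhibition.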

[3] = molecular target: Cytochrome P450 3A4 (Homo sapiens) (UniProt P08684); experiment: qHTS Assay for Activators of Cytochrome P450 3A4 (AID 885); also: nearly all actives have a fitted effect of over 65% in size
Method in brief: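 Quantitative HTS format: compounds preincubated with 20nM human CYP3A4 and Luciferin-PPXE substrate at KM, reaction started by NADPH regeneration, stopped after 60 min, luciferase luminescence read 20 min later.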

[4] = molecular target: Cytochrome P450 2D6 (Homo sapiens) (UniProt P10635); experiment: qHTS Assay for Inhibitors and Substrates of Cytochrome P450 2D6 (AID 891);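 also: luciferin methyl ether substrate demethylated by CYP2D6 with NADPH regeneration; % is scaled to controls: 0 for no effect and ±100 for the full control effect; nearly all actives have a fitted effect of over 60% in size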
Chain of Cytochrome P450 2D6 (Homo sapiens) (P10635 whole entry, looked up): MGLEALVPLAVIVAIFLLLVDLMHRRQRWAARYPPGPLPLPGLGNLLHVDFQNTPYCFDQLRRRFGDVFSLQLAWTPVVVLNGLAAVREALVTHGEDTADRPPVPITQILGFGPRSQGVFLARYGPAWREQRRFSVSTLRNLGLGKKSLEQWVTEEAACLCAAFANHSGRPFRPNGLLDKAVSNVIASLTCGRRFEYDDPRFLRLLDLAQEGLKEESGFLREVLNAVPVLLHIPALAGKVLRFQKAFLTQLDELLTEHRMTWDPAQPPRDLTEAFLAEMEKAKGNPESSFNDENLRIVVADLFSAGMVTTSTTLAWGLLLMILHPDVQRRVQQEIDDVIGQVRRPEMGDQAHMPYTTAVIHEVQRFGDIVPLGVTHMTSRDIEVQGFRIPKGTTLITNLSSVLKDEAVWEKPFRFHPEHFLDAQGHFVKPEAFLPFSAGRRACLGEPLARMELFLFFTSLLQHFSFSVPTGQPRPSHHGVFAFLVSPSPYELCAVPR
Method in brief: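 Human CYP2D6 (5 nM) with 30 uM Luciferin-ME EGE (at Km) in 100 mM KPO4, compound preincubated 10 min, then NADPH regeneration system for 60 min at room temperature. Luciferin read by luminescence; normalized to 1.43 uM quinidine.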

[5] = molecular target: Cytochrome P450 2C19 (Homo sapiens) (UniProt P33261); experiment: qHTS Assay for Inhibitors and Substrates of Cytochrome P450 2C19 (AID 899); also: nearly all actives have a fitted effect of over 60% in size; also: potency is read from the fitted curve at half-maximal effect
Chain of Cytochrome P450 2C19 (Homo sapiens) (P33261 whole entry, looked up): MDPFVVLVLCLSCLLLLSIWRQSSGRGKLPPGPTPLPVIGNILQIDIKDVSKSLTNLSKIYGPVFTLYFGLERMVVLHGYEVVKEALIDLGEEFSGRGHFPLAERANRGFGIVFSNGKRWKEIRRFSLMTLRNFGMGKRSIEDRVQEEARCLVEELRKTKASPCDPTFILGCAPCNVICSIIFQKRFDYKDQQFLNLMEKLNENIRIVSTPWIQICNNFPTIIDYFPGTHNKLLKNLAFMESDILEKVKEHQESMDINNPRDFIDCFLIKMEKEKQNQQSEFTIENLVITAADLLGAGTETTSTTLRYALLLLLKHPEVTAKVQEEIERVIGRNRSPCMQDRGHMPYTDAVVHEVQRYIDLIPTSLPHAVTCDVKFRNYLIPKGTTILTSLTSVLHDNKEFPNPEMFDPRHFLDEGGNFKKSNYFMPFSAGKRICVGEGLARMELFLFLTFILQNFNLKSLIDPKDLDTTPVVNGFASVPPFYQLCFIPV
Method in brief: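 Reactions contain 5nM enzyme, 10uM Luciferin-H EGE (KM) and 50mM KPO4; compound preincubates 10 min at 37C, NADPH regeneration starts turnover for 60 min. Luminescence after detection reagent gives activity.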

Row | Structure (SMILES) | Potency [1] | Potency [2] | activity change, positive = activation [3] | Potency [4] | activity change, negative = inhibition [2] | Potency [5]
1 | COc1cccc([C@H]2Oc3ccc(OC)cc3/C(=N\O[C@@H](C)c3cn([C@H](CO)Cc4ccccc4)nn3)[C@@H]2O)c1 | 1.58 µM (active) | 3.16 µM (active) and 3.98 µM (active) | -102% [at 11.4 µM] (inactive) and -98.9% [at 11.4 µM] (inactive) | – | – | –
2 | CCOC(=O)OCC1OC(CCc2ccccc2)CCC1Oc1ccc(OC)cc1 (stereo unspecified) | inactive | 3.98 µM (active) | -68.7% [at 11.4 µM] (inactive) | inactive | – | –
3 | CO/N=C\c1ccc(C(=O)N2[C@H](c3ccc(C)cc3)[C@@H](C)CC[C@H]2C(=O)OC)cc1 | 2.51 µM (active) | 3.16 µM (active) | -64.1% [at 11.4 µM] (inactive) | – | – | –
4 | COC(=O)C1=C2N(Cc3ccccc3)C(C)=C(C(=O)OC)C(c3ccccc3)N2C(=O)[C@](O)(C(=O)OC)C1 (stereo partly specified) | inactive | – | -51.3% [at 11.4 µM] (inactive) | inactive | -26.5% [at 11.4 µM] (inactive) | inactive
5 | C=CCOC(=O)C(C(C)=O)C(NC(=O)OC)c1cccs1 (stereo unspecified) | inactive | 3.16 µM (active) | -101% [at 11.4 µM] (inactive) | inactive | – | 0.398 µM (active)
6 | COC(=O)C1=C(C)N(Cc2ccccc2)C2=C3C(=O)OCCC3[C@@](O)(C(=O)OC)C(=O)N2C1c1ccccc1 (stereo partly specified) | inactive | 3.98 µM (active) | -61.3% [at 11.4 µM] (inactive) | inactive | – | inactive
7 | C=C(C)C(O)/C=C/c1ccc(Br)cc1 (stereo unspecified) | 3.16 µM (active) | 3.98 µM (active) | -65.3% [at 11.4 µM] (inactive) | – | – | –
8 | Cc1ccc(S(=O)(=O)N[C@H]2COC(=O)C/C=C\[C@@H](C)COC(=O)C/C=C\[C@@H]2C)cc1 | inactive | 3.16 µM (active) | -68.8% [at 11.4 µM] (inactive) | – | – | –
9 | COc1ccc(OC2C=CC(C#Cc3ccc(Br)cc3)OC2CO)c(C(C)(C)C)c1 (stereo unspecified) | 3.16 µM (active) | 3.98 µM (active) | -84.8% [at 11.4 µM] (inactive) | inactive | – | –
10 | CCC(=O)[C@]12O[C@@]3(C4C(=O)OCCC41)N(Cc1ccccc1)C(C)=C(C(=O)OC)C(c1ccccc1)N3C2=O (stereo partly specified) | inactive | 1.26 µM (active) | -106% [at 11.4 µM] (inactive) | inactive | – | inactive
11 | CC1CCC2C(=O)N3C(CCC(C)[C@@H]3c3cccc(N4CCOCC4)c3)C(=O)N2C1c1cccc(Br)c1 (stereo partly specified) | 2.51 µM (active) | 0.0251 µM (active) | -62% [at 11.4 µM] (inactive) | inactive | – | –
12 | COc1ccc(OC2C=CC(c3ccccc3)OC2CO)cc1 (stereo unspecified) | inactive | 3.98 µM (active) | -66.9% [at 11.4 µM] (inactive) | – | – | –
13 | CC1CN2C(CCC(C)C2c2ccc(Br)cc2)C(=O)O1 (stereo unspecified) | inactive | – | -51.1% [at 11.4 µM] (inactive) | inactive | -15.8% [at 11.4 µM] (inactive) and -28.1% [at 11.4 µM] (inactive) | inactive and 501 nM (active)
14 | COc1ccc(/C=C/NC(=O)c2ccc(OC)cc2)cc1 | inactive | 3.16 µM (active) | -68.6% [at 11.4 µM] (inactive) | inactive | – | –
15 | CC(=O)OCC1OC(c2cc(C)cc(C)c2)C=CC1OC(C)=O (stereo unspecified) | inactive | 3.16 µM (active) | -86.4% [at 11.4 µM] (inactive) | inactive | – | –
16 | COc1ccc(/C=C/NC(=O)Cc2ccc(OC)c(OC)c2)cc1 | inactive | 3.16 µM (active) | -57.1% [at 11.4 µM] (inactive) and -101% [at 11.4 µM] (inactive) | inactive | – | inactive
17 | C=COCC1CN2C(CCC(C)C2c2ccc(Br)cc2)C(=O)O1 (stereo unspecified) | inactive | 3.16 µM (active) and 794 nM (active) | -65.3% [at 11.4 µM] (inactive) and -87.4% [at 11.4 µM] (inactive) | inactive | – | –
18 | COc1cccc([C@@H]2Oc3ccc(OC)cc3/C(=N/O[C@@H](C)CN3CCCCc4nc(C)c(C)cc43)[C@@H]2O)c1 | 1.58 µM (active) | 3.98 µM (active) | -96.4% [at 11.4 µM] (inactive) | – | – | –
19 | COC(=O)NC(c1cccc(C)c1)[C@]1(C(C)=O)CCOC1=O (stereo partly specified) | 3.16 µM (active) | 0.0316 µM (active) | -88.5% [at 11.4 µM] (inactive) | inactive | – | 0.0398 µM (active)
20 | COc1ccc(OC2C=CC(C#Cc3ccccc3)OC2CO)cc1 (stereo unspecified) | inactive | 3.98 µM (active) | -79.3% [at 11.4 µM] (inactive) | inactive | – | –
21 | CC(=O)OCC1OC(C#Cc2ccccc2)C=CC1OC(C)=O (stereo unspecified) | inactive | 3.98 µM (active) | -91.5% [at 11.4 µM] (inactive) and -31.7% [at 11.4 µM] (inactive) | inactive | – | inactive
